PubChem BioAssay (EPA / NIEHS)
Results filed as inconclusive are left out. The source made the active and inactive calls. The calls were made as follows, unless noted: active = hit-call score of the fitted dose curve at least 0.9, where 1 is the maximum; inconclusive = response in the unintended direction; inactive = score below 0.9.

Legend:
[1] = read-out: xenobiotic metabolism (CYP1A2), CYP1A2 (gene 1544); test: CLD_CYP1A2_48hr: CellzDirect (CLD) Gene Expression Assay for xenobiotic metabolism (CYP1A2) at 48 hours (AID 2283703)
In short: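 Cytotoxicity was flagged yes/no from morphology, while CYP1A2 transcript induction was detected by qNPA chemiluminescence after a 48-hour exposure. Human primary hepatocyte cultures from separate donors received fresh dosing solutions daily over two days, with 0.2% DMSO as vehicle and baseline.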

[2] = read-out: Broad substrate specificity ATP-binding cassette transporter ABCG2 (Homo sapiens) (UniProt Q9UNQ0); test: CLD_ABCG2_48hr: CellzDirect (CLD) Gene Expression Assay for ABC Transporter (ABCG2) at 48 hours (AID 2283704)
In short: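 ABCG2 transcript measured at 48 h by quantitative nuclease protection (chemiluminescent) and fitted for increase relative to 0.2% DMSO. Hepatocyte cultures from separate donors got fresh compound daily over two days; morphology annotated cytotoxicity.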

[3] = read-out: Glyceraldehyde-3-phosphate dehydrogenase (Homo sapiens) (UniProt P04406); test: CLD_GAPDH_48hr: CellzDirect (CLD) Gene Expression Assay for Baseline Control (Glyceraldehyde 3-phosphate dehydrogenase) at 48 hours (AID 2283706);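 also: active means higher GAPDH mRNA than DMSO vehicle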
In short: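 GAPDH baseline-control readout: qNPA chemiluminescent mRNA quantitation in human liver primary cells 48 h after daily dosing on two consecutive days, vehicle 0.2% DMSO; gain of signal fitted against DMSO, cytotoxicity flagged by phase-contrast morphology.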

[4] = read-out: alkyl and aryl transferase (GSTA2), GSTA2 (gene 2939); test: CLD_GSTA2_48hr: CellzDirect (CLD) Gene Expression Assay for alkyl and aryl transferase (GSTA2) at 48 hours (AID 2283708);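 also: active means mRNA induction above DMSO vehicle baseline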
In short: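 GSTA2 mRNA quantified by qNPA chemiluminescence in human primary hepatocyte lysates after 48 h of daily fresh chemical dosing. Increases fitted against 0.2% DMSO vehicle baseline; cytotoxicity from morphology annotated yes/no.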

[5] = read-out: glucuronosyltransferase (UGT1A1), UGT1A1 (gene 54658); test: CLD_UGT1A1_48hr: CellzDirect (CLD) Gene Expression Assay for glucuronosyltransferase (UGT1A1) at 48 hours (AID 2283709);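 also: actives increase expression relative to DMSO so potency refers to induction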
In short: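 Quantitative nuclease protection assay (chemiluminescent) for UGT1A1 mRNA at 48 h in human hepatocyte cultures from two donors, redosed daily with fresh solutions. Induction fitted relative to 0.2% DMSO; phase-contrast morphology annotated cytotoxicity.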

[6] = Tanguay_ZF_120hpf_ActivityScore_legacy: (Legacy) Oregon State University Tanguay Lab 120 Hour Post-fertilization zebrafish Assay Score for Activity (AID 2283742);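 as to AC50: dechorionated Tropical 5D wild-type zebrafish embryos held singly per well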
In short: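 Dechorionated 5D embryos, one per well, static exposure 6–120 hpf, 28C, sealed and dark; final DMSO 0.64% (vol/vol). Brightfield binary scoring of mortality plus 18 endpoints; gain-of-signal fit versus DMSO baseline.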

[7] = read-out: sulfotransferase (SULT2A), SULT2A1 (gene 6822); test: CLD_SULT2A_48hr: CellzDirect (CLD) Gene Expression Assay for sulfotransferase (SULT2A) at 48 hours (AID 2283710);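 also: hits raise SULT2A1 transcript above the 0.2% DMSO vehicle baseline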
In short: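 SULT2A1 transcript measured by qNPA chemiluminescence in human primary hepatocyte cultures after 48 h, with fresh dosing solutions on two consecutive days; gain-of-signal fitting against 0.2% DMSO vehicle; cytotoxicity annotated from phase-contrast morphology.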

[8] = target: Luciferin 4-monooxygenase (Photinus pyralis) (UniProt P08659); test: CCTE_Simmons_QuantiLum_inhib_2: CCTE's Firefly Luciferase Inhibition Assay, Simmons Lab (AID 2283767);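 as to AC50: potency for inhibitors that lower luciferase luminescence relative to DMSO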
Chain of Luciferin 4-monooxygenase (Photinus pyralis) (P08659 whole entry, looked up): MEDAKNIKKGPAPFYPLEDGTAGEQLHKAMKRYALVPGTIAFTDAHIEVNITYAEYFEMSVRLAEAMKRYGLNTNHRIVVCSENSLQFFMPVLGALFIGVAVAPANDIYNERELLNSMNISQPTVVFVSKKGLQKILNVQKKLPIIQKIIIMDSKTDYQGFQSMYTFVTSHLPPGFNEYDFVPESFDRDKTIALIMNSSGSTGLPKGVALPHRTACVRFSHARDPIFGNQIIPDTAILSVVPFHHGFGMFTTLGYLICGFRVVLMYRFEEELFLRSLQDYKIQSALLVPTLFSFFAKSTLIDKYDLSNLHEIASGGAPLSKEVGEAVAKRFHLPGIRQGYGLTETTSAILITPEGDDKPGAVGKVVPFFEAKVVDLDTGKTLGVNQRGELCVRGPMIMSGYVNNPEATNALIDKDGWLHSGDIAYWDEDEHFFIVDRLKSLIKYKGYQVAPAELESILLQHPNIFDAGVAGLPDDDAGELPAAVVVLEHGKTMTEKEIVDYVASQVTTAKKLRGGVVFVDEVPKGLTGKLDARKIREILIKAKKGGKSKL
In short: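 Eight test concentrations, 5 nM up to 87.5 uM final, preincubated 30min at 37C in the dark with purified luciferase (0.5% DMSO final). Detection reagent (150uM D-luciferin, 147uM dATP, 75uM CoA, pH 7.8) injected per well before kinetic luminescence read; three replicates.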

[9] = read-out: xenobiotic metabolism (CYP1A1), CYP1A1 (gene 1543); test: CLD_CYP1A1_48hr: CellzDirect (CLD) Gene Expression Assay for xenobiotic metabolism (CYP1A1) at 48 hours (AID 2283705)
In short: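 CYP1A1 transcript measured by quantitative nuclease protection (chemiluminescent) 48 h after two daily treatments of human hepatocyte cultures, versus 0.2% DMSO. Morphology-based cytotoxicity flags accompany data; two donor preparations used.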

[10] = read-out: HMG-CoA synthase (HMGCS2), HMGCS2 (gene 3158); test: CLD_HMGCS2_48hr: CellzDirect (CLD) Gene Expression Assay for HMG-CoA synthase (HMGCS2) at 48 hours (AID 2283711)
In short: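 mRNA induction read by qNPA chemiluminescence, 48 h after dosing. Cultured primary human liver cells (two donor preparations) received fresh compound daily over two days against 0.2% DMSO vehicle; morphology-based cytotoxicity noted alongside.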

[11] = CEETOX_H295R_MTT_cell_viability: Viability Assessment in the CeeTox HT-H295R MTT Assay (AID 2283718; active = hit-call score of the fitted dose curve at least 0.9, where 1 is the maximum; inactive = score below 0.9)
In short: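 Human H295R adrenal cells, prestimulated 48 h with 10 uM forskolin, were exposed 48 h to chemicals in 0.1% DMSO. Viability was measured in the same wells by MTT (0.5 mg/ml, 4 h, 37 C), absorbance 570/650 nm, as percent of controls.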

[12] = STM_H9_OrnithineISnorm_perc: Stemina devTOX quickPredict H9 human embryonic stem cell (hESC)-based Assay for Ornithine (ORN) Metabolite Biomarker, Normalized (AID 2283712; active = hit-call score of the fitted dose curve at least 0.9, where 1 is the maximum; inactive = score below 0.9;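 also: ornithine released into spent medium during last day measured by mass spectrometry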)
In short: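 Ornithine in spent medium from the last 24 h of a 72 h exposure, deproteinised and quantified by UPLC-HRMS against an isotope-labelled internal standard, expressed relative to 0.1% DMSO. Pluripotent H9 cells; compound refreshed every 24 h.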

[13] = test system: Thyroperoxidase (TPO), gene 445522; test: CCTE_Simmons_GUA_TPO: CCTE's Guaiacol Assay for Thyroperoxidase (TPO) Inhibition, Simmons Lab (AID 2283750)
In short: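 Porcine thyroid microsomes (25 ug) in 200mM potassium phosphate, preincubated 30 s at 37C with compound (8 concentrations, 5 nM–87.5 uM) and 35mM guaiacol; 1mM H2O2 starts reaction. Absorbance change at 450nm over first 80 s; loss of signal versus DMSO, three replicates.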

[14] = ArunA_CellTiter_hNC: Viability Assessment in the ArunA Biomedical's Oris Neural Crest (hNC) Cell Migration Assay (AID 2283752)
In short: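 After a 72 h chemical exposure, viability of hNC cells is read with CellTiter Aqueous One and fitted as signal loss relative to DMSO. Cells were seeded at 60,000/well on Matrigel and cultured 16 h at 37 C beforehand.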

[15] = ArunA_CellTiter_hNP: Viability Assessment in the ArunA Biomedical's Oris Neural Crest (hNC) Cell Migration Assay (AID 2283753)
In short: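 Viability read with CellTiter 96 Aqueous One after 72 h chemical exposure of human hNP1 neuroprogenitors, which were plated on Matrigel in LIF/bFGF medium 16 h beforehand. Endpoint fitted in positive direction relative to DMSO.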

[16] = ArunA_Migration_hNP: ArunA Biomedical's Oris Neuroprogenitor (hNP) Cell Migration Assay (AID 2283754)
In short: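 Readout is calcein-AM fluorescence (ex494/em517) of cells migrating into the detection zone, relative to DMSO. hNP1 cells (H9-derived) grown on Matrigel behind stoppers 16 h, then stoppers pulled and chemical applied 72 h; cytochalasin D as control.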

[17] = ArunA_Migration_hNC: ArunA Biomedical's Oris Neural Crest (hNC) Cell Migration Assay (AID 2283755)
In short: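 Calcein-AM fluorescence (ex494 nm/em 517 nm) in the stopper-defined detection zone quantifies migration of hNC cells after 72 h chemical exposure; 60,000 cells/well plated on Matrigel with LIF and bFGF, 16 h pre-incubation. DMSO baseline.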

[18] = ArunA_NOG_NucleusCount: ArunA Biomedical's Neurite Outgrowth (NOG) Assay for Nucleus Count (AID 2283756)
In short: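 Viable neuron count, from Hoechst nuclei passing size and intensity gates, imaged at 20x on differentiated H9-derived human neurons. Exposure lasted 48 h from seeding; activity was scored relative to DMSO.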

[19] = ArunA_NOG_NeuritesPerNeuron: ArunA Biomedical's Neurite Outgrowth (NOG) Assay for Neurites Per Neuron (AID 2283758)
In short: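 Differentiated human H9-derived neurons exposed to chemicals for 48 h from seeding, then stained with Hoechst and βIII-tubulin/DyLight 488. Automated imaging counted neurites (processes >10 um) per valid neuron; loss of signal versus DMSO scored.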

Measured: AC50

Chain of Glyceraldehyde-3-phosphate dehydrogenase (Homo sapiens) (P04406 whole entry, looked up): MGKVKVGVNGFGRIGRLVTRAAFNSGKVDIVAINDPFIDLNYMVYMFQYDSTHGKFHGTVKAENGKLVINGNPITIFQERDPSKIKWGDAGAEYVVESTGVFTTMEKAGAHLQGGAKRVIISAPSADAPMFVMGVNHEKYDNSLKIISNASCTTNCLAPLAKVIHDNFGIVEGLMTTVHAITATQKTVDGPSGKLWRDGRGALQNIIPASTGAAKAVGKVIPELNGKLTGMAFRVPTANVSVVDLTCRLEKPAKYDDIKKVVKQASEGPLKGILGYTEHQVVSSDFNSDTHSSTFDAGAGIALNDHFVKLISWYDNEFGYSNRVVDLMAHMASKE
Chain of Broad substrate specificity ATP-binding cassette transporter ABCG2 (Homo sapiens) (Q9UNQ0 whole entry, looked up): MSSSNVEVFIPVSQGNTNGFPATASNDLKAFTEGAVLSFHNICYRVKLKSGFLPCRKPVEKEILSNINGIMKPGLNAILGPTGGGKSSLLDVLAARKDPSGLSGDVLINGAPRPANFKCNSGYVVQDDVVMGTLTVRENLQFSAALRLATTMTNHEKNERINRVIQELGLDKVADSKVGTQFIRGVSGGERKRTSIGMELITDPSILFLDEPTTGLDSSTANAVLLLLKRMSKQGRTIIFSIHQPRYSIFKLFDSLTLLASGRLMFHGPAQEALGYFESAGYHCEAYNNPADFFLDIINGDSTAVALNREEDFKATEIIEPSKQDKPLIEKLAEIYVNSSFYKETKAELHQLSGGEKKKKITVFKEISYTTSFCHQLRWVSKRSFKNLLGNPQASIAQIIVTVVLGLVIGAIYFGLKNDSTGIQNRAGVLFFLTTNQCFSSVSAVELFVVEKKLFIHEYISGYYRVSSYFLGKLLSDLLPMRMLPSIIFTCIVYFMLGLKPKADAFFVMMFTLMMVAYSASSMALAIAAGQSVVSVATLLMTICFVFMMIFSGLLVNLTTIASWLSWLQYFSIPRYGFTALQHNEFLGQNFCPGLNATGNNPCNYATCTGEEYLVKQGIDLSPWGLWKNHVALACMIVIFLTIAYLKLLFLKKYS

COP(=O)(OC)O/C(C)=C/C(=O)N(C)C
inactive: [1] | [2] | [3] | [4] | [5] | [6]

O=c1n(Cl)c(=O)n(Cl)c(=O)n1Cl
inactive: [1] | [2] | [4] | [5] | [7] | [6] | [8]

CCCC(=NOCC)C1=C(O)CC(CC(C)SCC)CC1=O (stereo not given)
inactive: [1] | [9] | [3] | [4] | [5] | [10] | [11] | [6]

COC(=O)N(C(=O)N1CO[C@@]2(C(=O)OC)Cc3cc(Cl)ccc3C2=N1)c1ccc(OC(F)(F)F)cc1
inactive: [5] | [7] | [6]
active: [1] 4.25 µM

O=P(O)(O)CCCl
inactive: [1] | [9] | [5] | [6] | [8]
active: [10] 0.000456 µM

CCSC(=O)N1CCCCCC1
inactive: [2] | [9] | [4] | [5] | [11] | [6]

Cc1cc(C)nc(Nc2ccccc2)n1
inactive: [5] | [10] | [12] | [6]
active: [1] 7.9 µM | [9] 3.97 µM

Cc1nc(N(C)C)nc(OC(=O)N(C)C)c1C
active: [1] 3.27 µM
inactive: [3] | [5] | [11] | [6]

O=C(Nc1ccccc1-c1ccc(Cl)cc1)c1cccnc1Cl
active: [1] 4.95 µM | [12] 50 µM
inactive: [4] | [5] | [11] | [6]

N#Cc1c[nH]cc1-c1cccc2c1OC(F)(F)O2
inactive: [5]
active: [1] 2.37 µM | [12] 38.3 µM | [6] 26.9 µM

N#Cc1c(Cl)cccc1Cl
inactive: [2] | [9] | [4] | [5] | [11] | [6]

COCC(=O)N(c1c(C)cccc1C)C(C)C(=O)OC (stereo not given)
inactive: [1] | [5] | [10] | [11] | [6]
active: [7] 20 µM

CCC(C)n1c(=O)[nH]c(C)c(Br)c1=O (stereo not given)
inactive: [5] | [12] | [11] | [6]
active: [1] 11.8 µM

COC(=O)NS(=O)(=O)c1ccc(N)cc1
active: [13] 136 µM | [8] 0.149 µM
inactive: [1] | [3] | [5] | [10] | [6]

CC(C)C1(C)N=C(c2ncccc2C(=O)O)NC1=O (stereo not given)
not listed: [1] | [2] | [7] | [8] | [9] | [10] | [11] | [13]
inactive: all other assays above

CN/C(=N\[N+](=O)[O-])NCc1cnc(Cl)s1
inactive: [11] | [6]

CC(C)Nc1nc(Cl)nc(NC(C)C)n1
active: [1] 2.76 µM | [5] 5.88 µM | [12] 0.0393 µM
inactive: [9] | [4] | [11] | [6]

COCC(C)N(C(=O)CCl)c1c(C)csc1C (stereo not given)
inactive: [2] | [3] | [5]
active: [4] 32.1 µM | [6] 29.2 µM

CCN(CC)C(=O)C(C)Oc1cccc2ccccc12 (stereo not given)
inactive: [4] | [11] | [6]
active: [1] 5.76 µM | [5] 3.1 µM | [7] 33 µM | [12] 50 µM | [8] 0.000739 µM
